Laboratory results as given in PubChem BioAssay (NCATS).
Records with an inconclusive call do not appear. Unmarked numbers belong to inactive results. Calls of active or inactive are those of the source. Calls come from the whole dose curve; as a rule, active = well fitted inhibition curve with a large enough effect; inconclusive = small, poorly fitted or top-dose-only effect; inactive = flat fitted curve, though single readings scatter.

Experiment: qHTS profiling for inhibitors of Plasmodium falciparum proliferation (AID 504749); note: nearly all actives have a fitted effect of over 60% in size;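 for activity, negative = inhibition: 0% = DMSO vehicle and full inhibition = artemisinin control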
Conditions: P. falciparum in erythrocytes, SYBR Green DNA, 72 h; at 28.7 µM (top of the series); parasite line A
Source text: NIH National Institute of Allergy and Infectious Diseases [NIAID] NIH Chemical Genomics Center [NCGC] MLPCN Grant: None Assay Provider: Xinzhuan Su, NIAID NCGC Assay Overview: Plasmodium falciparum is a virulent malarial parasite that kills 1-2 million people worldwide each year. Transmitted by mosquitoes, the sporozoite form of the parasite enters the blood stream to infect hepatocytes, where they become merozoites that infect red blood cells (erythrocytes). Within erythrocytes, merozoites begin a […] cycle of growth and division, after which the parasite is released to infect new red blood cells. Gametocytes, which form within erythrocytes as well, circulate in the bloodstream and are ingested by the mosquito, thereby completing the life cycle. To profile malarial isolates for differential chemical responses and to identify inhibitors of malarial growth, an assay that measures P. falciparum growth and replication within erythrocytes was employed. This assay uses a DNA binding fluorescent dye (SYBR Green) to detect parasite DNA following cell lysis. Because mature erythrocytes lack DNA, only Plasmodium-derived DNA is detected.
NCGC Assay Protocol Summary: The SYBR Green viability assay was adapted from a method described previously (Plouffe et al., 2008). For screening 3 ul culture medium was dispensed into 1536 well black clear bottom plates (Aurora Biotechnologies) using a Multidrop Combi (Thermo Fisher Scientific Inc.), 23 nL compounds in DMSO were added by a pin tool (Kalypsys), and 5 ul of erythrocytes infected with P. falciparum (0.3% parasitemia, 2.5% hematocrit final concentration) were added. The plates were incubated at 37 C in a humidified incubator in 5% CO2 for 72 h, and 2 ul lysis buffer (20 mM Tris HCl, 10 mM EDTA, 0.16% saponin, 1.6% triton X, 10X SYBR Green I supplied as 10,000X […] by Invitrogen) was added to each well. The plates were mixed for 25 sec with gentle shaking and incubated overnight at room temperature in the dark. The following morning, fluorescence intensity at 485(14) nm excitation and 535(25) nm emission wavelengths was measured on an EnVision (Perkin Elmer) plate reader. Plate reads were normalized relative to the control inhibitor (0.29 uM artemisinin) and vehicle (DMSO) wells present on each plate and then corrected by an algorithm using vehicle-only control plates at the beginning and end of the compound plate stack.
Potency is the fitted concentration of half-maximal effect.

| SMILES | activity, negative = inhibition [%] |
| --- | --- |
| C[N+]1(C)C2CC[C@H]1CC(OC(=O)[C@@H](CO)c1ccccc1)C2 (some centres not stated) | 0.517 |
| C[N+]1([O-])[C@H]2CC[C@H]1CC(OC(=O)[C@@H](CO)c1ccccc1)C2 (some centres not stated) | 6.57 |
| C[C@@H]1O[C@@H](O[C@H]2C[C@@H](O)[C@@]3(CO)[C@H]4[C@H](O)C[C@]5(C)[C@@H](C6=CC(=O)OC6)CC[C@]5(O)[C@H]4CC[C@@]3(O)C2)[C@@H](O)[C@H](O)[C@H]1O | -4.19 |
| O=C1C[C@@H]2OCC=C3CN4CC[C@]56c7ccccc7N1[C@@H]5[C@@H]2[C@H]3C[C@H]46 (tested in a mixture with another compound) | -29.7 |
| C[C@@H](Cc1ccc(O)cc1)NC[C@@H](O)c1cc(O)cc(O)c1 | 13.4 |

Same assay, conditions: P. falciparum in erythrocytes, SYBR Green DNA, 72 h; at 28.7 µM (top of the series); parasite line B

| SMILES | activity, negative = inhibition [%] |
| --- | --- |
| C[N+]1(C)C2CC[C@H]1CC(OC(=O)[C@@H](CO)c1ccccc1)C2 (some centres not stated) | -9.85 |
| C[N+]1([O-])[C@H]2CC[C@H]1CC(OC(=O)[C@@H](CO)c1ccccc1)C2 (some centres not stated) | -2.12 |
| C[C@@H]1O[C@@H](O[C@H]2C[C@@H](O)[C@@]3(CO)[C@H]4[C@H](O)C[C@]5(C)[C@@H](C6=CC(=O)OC6)CC[C@]5(O)[C@H]4CC[C@@]3(O)C2)[C@@H](O)[C@H](O)[C@H]1O | 10.7 |
| O=C1C[C@@H]2OCC=C3CN4CC[C@]56c7ccccc7N1[C@@H]5[C@@H]2[C@H]3C[C@H]46 (tested in a mixture with another compound) | -15.1 |
| C[C@@H](Cc1ccc(O)cc1)NC[C@@H](O)c1cc(O)cc(O)c1 | 5.16 |

Same assay, conditions: P. falciparum in erythrocytes, SYBR Green DNA, 72 h; parasite line A

| SMILES | Potency |
| --- | --- |
| C=C[C@@H]1CN2CC[C@H]1C[C@H]2[C@H](O)c1ccnc2ccccc12 | 89.1 nM (active) |

Same assay, conditions: P. falciparum in erythrocytes, SYBR Green DNA, 72 h; parasite line B

| SMILES | Potency |
| --- | --- |
| C=C[C@@H]1CN2CC[C@H]1C[C@H]2[C@H](O)c1ccnc2ccccc12 | 100 nM (active) |
